# The full list was thinned out, with hits kept by preference.
# TNAP act DEA – human TNAP activation, intermediate phosphate acceptor. 64,000 tested, under 10 active. purified TNAP, CDP-star luminescence, 100 mM DEA, 30 min; hits give high values; scale: 0 levamisole-inhibited, 1 vehicle-only enzyme. P05186. activation factor at 20 µM;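 active means activation factor of at least 2 at 20 µM, relative to controls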
# Candida biofilm – kills Candida albicans biofilms. AID 834. actives 0.14% (n = 85,000). C. albicans biofilm + clotrimazole, Alamar Blue. inhibition, % at 6 µM;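 active means inhibition above 20%; inactive means inhibition below 20%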;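 further: preformed 24 hr biofilms exposed to compound for 48 hr; 0% = biofilm without compound and 100% = blank killed by clotrimazole plus chlorhexidine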
# HePTP inhibitor – blocks human HePTP tyrosine phosphatase | P35236 | recombinant HePTP phosphatase activity, OD absorbance | inhibition, % at 20 µM | actives 0.64% (n = 110,000); in the data active means inhibition above about 50%;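 further: plate controls were vehicle for no effect and reference inhibitor for full effect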
# FXIa inh mix – inhibitors of human coagulation factor XIa, pooled mixtures | AID 680 | P03951 | purified FXIa, fluorogenic substrate | inhibition, % at 5 µM | actives 0.19% (n = 62,000);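 further: each value is inhibition by a whole ten-compound pool holding the compound; 0% = enzyme with no mixture and 100% = wells lacking enzyme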
# FXIIa mix inh – inhibitors of human coagulation factor XIIa, pooled mixtures | actives 0.2% (n = 62,000) | purified FXIIa, fluorogenic substrate | P00748 | inhibition, % at 5 µM;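 further: 0% = enzyme without compound and 100% = no enzyme blank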
# D1 mod – allosteric modulators of human D1 dopamine receptor | B-score at 10 µM | actives 5.9% (n = 58,000) | P21728 | AID 641 | HEK293 D1, CRE-luciferase, dopamine EC30 potentiation; actives deviate in either direction;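 active means luminescence count or its row- and column-corrected plate score outside the 99.7% band of the plate's sample wells, on either side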
# Target sequence (P21728 whole entry, looked up): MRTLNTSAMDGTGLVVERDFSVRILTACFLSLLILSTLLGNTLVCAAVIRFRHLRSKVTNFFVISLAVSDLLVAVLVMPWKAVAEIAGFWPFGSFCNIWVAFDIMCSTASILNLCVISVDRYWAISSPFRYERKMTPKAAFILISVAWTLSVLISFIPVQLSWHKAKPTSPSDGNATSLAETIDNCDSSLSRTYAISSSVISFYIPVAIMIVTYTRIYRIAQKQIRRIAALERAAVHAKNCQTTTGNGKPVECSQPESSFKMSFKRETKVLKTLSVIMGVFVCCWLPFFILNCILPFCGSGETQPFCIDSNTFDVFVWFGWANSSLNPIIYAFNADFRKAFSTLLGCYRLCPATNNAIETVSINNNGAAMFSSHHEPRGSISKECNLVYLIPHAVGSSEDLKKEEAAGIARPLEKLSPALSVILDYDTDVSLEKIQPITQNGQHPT
# * = called active by the depositor; / = no result shown. Unless noted, no stated cut-off is given here; in the data, active means inhibition above about 20% (passing the limit was not always enough); inactive means the rest.
SMILES,TNAP act DEA,Candida biofilm,HePTP inhibitor,FXIa inh mix,FXIIa mix inh,D1 mod
CN1CCN(c2ccc(NC(=O)c3ccc4c(c3)OCO4)cc2)CC1,0.9,3,7,4,-6,-5.1*
COc1ccc(CCNc2oc(-c3ccco3)nc2C#N)cc1,0.9,3,12,5,-3,3.8
CC(=O)C1=C(Nc2ccccc2)CC(C)(O)C(C(C)=O)C1c1ccc(F)cc1 (stereo unspecified),/,/,-4,/,/,/
COc1ccc(OC)c(C2=Nn3c(nnc3-c3ccco3)SC2)c1,0.8,10,6,/,/,/
c1ccc2c(c1)nnn2Cc1nnc2sc(-c3ccncc3)nn12,1,3,6,6,-15,0.17
CCOc1ccc(N2C(=O)/C(=C/c3ccc(I)o3)C(=O)NC2=S)cc1,/,/,103*,/,/,/
Cc1ccc(Cn2c(=O)c3c(ncn3C)n(C)c2=O)cc1,/,/,-11,/,/,/
CCOc1ccc(N2C(=O)NC(=O)/C(=C\c3ccc(-c4ccccc4C(=O)O)o3)C2=O)cc1,/,/,14,/,/,/
O=C1C2Sc3[nH]c(=O)sc3C(c3ccccc3)C2C(=O)N1c1ccccc1 (stereo unspecified),/,6,/,/,/,/
N#C/C(=N\Nc1ccccc1)c1nc(-c2ccc(F)cc2)cs1,/,/,-13,/,/,/
CCc1nc(N)c(C#N)c(-c2cccn2C)c1C,/,6,/,/,/,0.63
Cc1ccc(Nc2ncnc3nc[nH]c23)cc1Cl,1.1,3,6,7,-12,-3.5*
O=C1NC(=O)N(c2ccccc2)C(=O)/C1=C\c1ccc(Br)o1,/,/,69*,/,/,/
N#CC(C#N)=NNc1cccc2c(S(=O)(=O)O)cccc12,/,/,9,/,/,/
COc1cc(/C=c2\sc3nc4ccccc4n3c2=O)cc(I)c1OCC(=O)O,/,/,75*,/,/,/
O=C(COc1ccc2ccccc2c1)Nc1ccc2c(c1)OCCO2,/,/,2,/,/,/
CC(C)c1nc(SCc2c(F)cccc2Cl)c2c(=O)n(C)c(=O)n(C)c2n1,1,6,1,-1,8,-3.7*
COc1ccc(C(=O)Nc2nnc(-c3ccco3)s2)cc1,/,-1,7,/,/,/
Nc1nc(NC(=O)c2ccco2)nn1-c1ccccc1,0.9,6,1,2,2,0.015
CCSc1nnc(NC(=O)c2ccccn2)s1,1.1,3,11,3,-7,-5.8*
O=[N+]([O-])c1cccc(S(=O)(=O)N2CCN(c3ccccc3)CC2)c1,/,/,2,/,/,/
O=C(c1ccc(F)cc1)N(Cc1ccccc1)c1ccccn1,/,/,-4,/,/,/
O=C(Nc1nnc(-c2ccc([N+](=O)[O-])cc2)s1)c1cccs1,/,/,-8,/,/,/
Clc1ccc(CCNc2ncnc3nc[nH]c23)cc1,1.1,/,8,1,7,-5.3*
CCOc1ccc(C(=O)Nc2cccc(S(N)(=O)=O)c2)cc1Br,/,/,103*,/,/,/
SMILES,TNAP act DEA,Candida biofilm,HePTP inhibitor,FXIa inh mix,FXIIa mix inh,D1 mod
CSc1nnc2c3c4c(sc3c(=O)n(-c3ccccc3)n12)CC(C)(C)OC4,0.9,2,8,10,3,5.9*
O=C(C1CCC(CNS(=O)(=O)c2cccc3cccnc23)CC1)N1CCCC1 (stereo unspecified),0.9,8,8,1,22*,0.91
Brc1cnc(N2CCOCC2)nc1N1CCCCC1,1,5,-5,8,4,0.99
CCOC(=O)c1ccc(-n2c(C)nc3c(cnn3-c3ccc(Cl)cc3)c2=O)cc1,/,34*,/,/,/,/
O=C1/C(=C/C=C/c2ccccc2)SC(=S)N1c1cccc(C(F)(F)F)c1,/,/,-1,/,/,/
COC(=O)c1cccc(NC(=O)c2cc[n+](C)cc2)c1,/,/,-15,/,/,/
COC(=O)CSc1nc2nc(C)cc(C)n2n1,0.9,14,16,10,5,-0.4
COc1ccc(OC)c(NC(=O)COc2c(C)cccc2C)c1,/,/,0,/,/,/
O=C(O)C1Nc2c(cccc2[N+](=O)[O-])C2C=CCC12 (stereo unspecified),/,/,104*,/,/,/
CCS(=O)(=O)NCc1csc(-c2ccccc2)n1,0.9,25*,0,7,4,0.16
CCN1C(=O)/C(=C\c2cc(Cl)ccc2OCc2ccccc2)SC1=S,/,/,-6,/,/,/
Cc1c(C#N)c2ncn(Cc3ccccc3)c(=O)c2n1-c1ccccc1,0.9,4,8,4,11,13*
CCCCSCc1ccc(C(=O)O)o1,/,0,/,/,/,/
C=CCc1ccccc1OCCCCN1CCCC1,0.8,5,1,-6,6,-3*
O=[N+]([O-])c1cccc2c1NC(c1ccc(Cl)cc1)C1CC=CC21 (stereo unspecified),/,/,104*,/,/,/
Cc1nnc2c3c4c(sc3nc(-c3ccccc3)n12)COC(C)(C)C4,/,/,7,/,/,/
O=C(Cn1c(=O)oc2ccccc21)c1ccccc1,1,11,10,10,6,-2.6*
Cc1c(Cl)cccc1N=C1NC(=O)/C(=C/c2ccc(-c3ccccc3C(=O)O)o2)S1,/,/,98*,/,/,/
CCCC1=NN2C(=N)/C(=C/c3ccc(-c4ccc([N+](=O)[O-])cc4Br)o3)C(=O)N=C2S1,/,/,76*,/,/,/
COc1cc([N+](=O)[O-])ccc1-c1ccc(/C=C2\C(=O)NN(c3ccccc3)C2=O)o1,/,/,1,/,/,/
CC1(C)Cc2c(sc3ncnc(NCc4ccccc4)c23)CO1,/,/,105*,/,/,/
CCOC(=O)c1c(NC(=O)C2C3CCC(O3)C2C(=O)O)sc2c1CCC(CC)C2 (stereo unspecified),/,/,103*,/,/,/
O=C1NN(c2ccccc2)C(=O)/C1=C/c1ccc(Br)o1,/,/,102*,/,/,/
CSc1oc(-c2ccco2)nc1S(=O)(=O)c1ccccc1,0.9,11,0,3,2,/
O=S(=O)(c1cccc(Cl)c1Cl)N1CCCCC1,0.8,3,-2,3,-18,0.067
SMILES,TNAP act DEA,Candida biofilm,HePTP inhibitor,FXIa inh mix,FXIIa mix inh,D1 mod
CC(=O)c1c(C)[nH]c(C(=O)NCCc2ccccc2)c1C,1,11,6,8,5,-3.5*
Cc1cc(C)c2nc3s/c(=C\c4ccc(-c5ccc(Cl)c(C(=O)O)c5)o4)c(=O)n3c2c1,/,/,90*,/,/,/
O=c1c2c(nc3cc(-c4ccc(Cl)cc4)[nH]n13)CCS2,/,/,96*,/,/,/
CNc1nc(Nc2nc(C)cc(C)n2)nc(OCC(F)(F)F)n1,/,/,4,/,/,/
CC(Nc1nc(N2CCN(S(C)(=O)=O)CC2)nc2ccccc12)c1ccccc1 (stereo unspecified),/,1,/,/,/,-3*
Cc1cccc(-n2c(SCC(=O)Nc3ccc4c(c3)OCO4)nnc2-c2ccoc2C)c1,1,10,1,-2,5,-3.4*
Cc1onc(-c2ccccc2)c1C(=O)Nc1ccc([N+](=O)[O-])cc1Cl,/,/,0,/,/,/

# Screening data (PubChem BioAssay)
